Source: PubChem BioAssay (Tox21)
Inconclusive results are not listed. A call without a number means that no potency is given here. Active and inactive are the calls of the source. Unless noted, calls follow the shape of the dose curve; as a rule, active = well fitted cell-killing curve with a large enough effect in the repeat runs; inconclusive = weak or mixed curves, or effect the other way; inactive = no such curve, though single readings can be large or run the other way.

Test system: not listed separately
Assay: qHTS assay to identify small molecule agonists of the estrogen receptor alpha (ER-alpha) signaling pathway in the presence of an antagonist - cell viability counter screen (AID 1259386);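 also: cells exposed to compounds for 22 h at 37 °C before the viability read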; also: potency is read from the fitted curve at half-maximal effect
Conditions: VM7Luc4E2 viability, CellTiter-Fluor fluorescence, 22 h; series mostly up to 92.4 µM
Outline: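 Cell viability in VM7Luc4E2 cells (endogenous full-length ER-alpha) measured by CellTiter-Fluor fluorescence in the same wells as the luciferase screen. Cells pre-cultured 5 days in charcoal-stripped serum, then treated 22 h with compounds at 15 concentrations plus 10.0nM ICI-182,780.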
Also: nearly all actives have a fitted effect of over 30% in size.

Structure (SMILES) | Potency
O=C(CC(=O)c1ccccc1)c1ccccc1 | inactive
CC(C)=CCCC(C)CC=O (stereo not drawn) | inactive
CN(c1nccc(=O)[nH]1)C1CCN(c2nc3ccccc3n2Cc2ccc(F)cc2)CC1 | inactive
CC1(C)CCC(C)(C)c2cc(NC(=O)c3ccc(C(=O)O)cc3)ccc21 | inactive
CCCCOC(=O)c1ccccc1C(=O)OCC(CC)CCCC (stereo not drawn) | inactive
O=C(c1ccccc1)c1ccc2n1CCC2C(=O)O (stereo not drawn) | inactive
CCN(CC)C(C)CN1c2ccccc2Sc2ccccc21 (stereo not drawn) | inactive
O=C(Nc1ccccc1)OCC(CN1CCCCC1)OC(=O)Nc1ccccc1 (stereo not drawn) | inactive
CC(O)C1CCCCC1 (stereo not drawn) | inactive
Cc1nc2ccccc2n1Cc1ccc(Cl)cc1 | 13.3 µM (active)
COCCCCCCCCOCCC[Si](C)(O[Si](C)(C)C)O[Si](C)(C)C | 24.3 µM (active)
CCCCCCOC(=O)CCC | inactive
COCCO | inactive
C=C(C)C(=O)OCCN(C)C | inactive
CC(C)(C)c1ccc(S)cc1 | inactive
CCOc1ccc2[nH]cc(C(=O)NCc3ccccc3)c(=O)c2n1 | inactive
O=c1[nH]cnc2ccccc12 | inactive
CN1CCN(C2=Nc3ccccc3Sc3ccc(Cl)cc32)CC1 | inactive
CCC(C)N(C)C(=O)c1cc2ccccc2c(-c2ccccc2Cl)n1 (stereo not drawn) | inactive
Cc1ccccn1 | inactive

Structure (SMILES) | Potency
N#Cc1c(F)cccc1F | inactive
S=C(S)NCCNC(=S)S | inactive
CN(C)CC/C=C1\c2ccccc2COc2ccccc21 | inactive
O=C(O)Cc1cc(I)c(Oc2ccc(O)c(I)c2)c(I)c1 | inactive
CC(=O)N(O)CCCCCNC(=O)CCC(=O)N(O)CCCCCNC(=O)CCC(=O)N(O)CCCCCN | inactive
O=S1(=O)c2cccc3cccc(c23)N1CCCN1CCN(c2ccc(F)cc2)CC1 | inactive
C=CCCCCCC | inactive
O=C1CCCCCO1 | inactive
CN(C)CC[C@@H](c1ccc(Br)cc1)c1ccccn1 | inactive
FC(F)(F)C(F)(F)C(F)(F)C(F)(F)C(F)(F)C(F)(F)CCI | inactive
O=C(c1ccc(O)cc1)c1ccc(O)cc1 | inactive
O=C(O)C(c1ccc(Cl)cc1)c1ccc(Cl)cc1 | inactive
O=C(NS(=O)(=O)/C=C/c1cccs1)c1ccc(F)cc1Br | inactive
O=C(O)C1CCC(C(=O)O)CC1 (stereo not drawn) | inactive
CC(=O)OC/C=C/c1ccccc1 | inactive
c1ccc(-c2nc[nH]c2-c2ccccc2)cc1 | inactive
CN1CCC(OC(c2ccccc2)c2ccccc2)CC1 | inactive
CC(=O)OCCc1ccccc1 | inactive
Cc1ccc(C(C)c2ccc(C)c(C)c2)cc1C | inactive

Target: Progesterone receptor (Homo sapiens) (UniProt P06401)
Assay: qHTS assay to identify small molecule agonists of the progesterone receptor (PR) signaling pathway (AID 1346784; calls by dose curve)
Conditions: PR-UAS-bla HEK293T, beta-lactamase FRET ratio, 16 h; series mostly up to 92.4 µM
Outline: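 Reporter assay, GripTite PR-UAS-bla HEK 293T cells: 16 hr exposure to DMSO-dissolved compounds at 37C, 5% CO2, in steroid-depleted (2% charcoal-stripped FBS) medium; beta-lactamase measured by FRET fluorescence.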

Chain of Progesterone receptor (Homo sapiens) (P06401 whole entry, looked up): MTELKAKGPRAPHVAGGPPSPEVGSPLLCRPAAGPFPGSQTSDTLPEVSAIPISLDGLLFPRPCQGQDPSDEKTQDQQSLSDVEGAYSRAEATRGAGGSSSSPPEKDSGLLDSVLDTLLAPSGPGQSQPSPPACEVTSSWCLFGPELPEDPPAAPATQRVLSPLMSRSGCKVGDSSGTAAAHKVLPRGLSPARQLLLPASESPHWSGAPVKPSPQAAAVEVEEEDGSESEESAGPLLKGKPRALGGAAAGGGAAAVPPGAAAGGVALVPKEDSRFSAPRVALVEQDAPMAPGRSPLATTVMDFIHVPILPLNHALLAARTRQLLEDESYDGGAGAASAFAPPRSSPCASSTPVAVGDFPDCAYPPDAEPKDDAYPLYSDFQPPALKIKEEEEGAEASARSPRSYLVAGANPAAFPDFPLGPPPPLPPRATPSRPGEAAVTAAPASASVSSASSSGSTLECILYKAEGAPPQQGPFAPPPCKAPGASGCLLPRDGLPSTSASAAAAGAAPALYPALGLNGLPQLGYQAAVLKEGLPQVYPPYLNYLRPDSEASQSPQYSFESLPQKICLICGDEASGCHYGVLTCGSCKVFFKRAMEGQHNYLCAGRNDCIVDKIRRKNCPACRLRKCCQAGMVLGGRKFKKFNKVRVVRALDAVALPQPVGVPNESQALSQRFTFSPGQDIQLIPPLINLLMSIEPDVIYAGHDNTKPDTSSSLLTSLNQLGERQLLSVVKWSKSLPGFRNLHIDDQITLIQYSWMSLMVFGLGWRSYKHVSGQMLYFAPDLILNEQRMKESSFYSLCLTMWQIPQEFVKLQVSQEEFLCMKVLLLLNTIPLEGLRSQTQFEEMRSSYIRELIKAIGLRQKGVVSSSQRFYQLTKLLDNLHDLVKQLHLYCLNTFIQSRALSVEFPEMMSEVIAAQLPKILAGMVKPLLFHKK

Structure (SMILES) | outcome
O=C(CC(=O)c1ccccc1)c1ccccc1 | inactive
CC(C)=CCCC(C)CC=O (stereo not drawn) | inactive
CN(c1nccc(=O)[nH]1)C1CCN(c2nc3ccccc3n2Cc2ccc(F)cc2)CC1 | inactive
CC1(C)CCC(C)(C)c2cc(NC(=O)c3ccc(C(=O)O)cc3)ccc21 | inactive
CCCCOC(=O)c1ccccc1C(=O)OCC(CC)CCCC (stereo not drawn) | inactive
O=C(c1ccccc1)c1ccc2n1CCC2C(=O)O (stereo not drawn) | inactive
CCN(CC)C(C)CN1c2ccccc2Sc2ccccc21 (stereo not drawn) | inactive
O=C(Nc1ccccc1)OCC(CN1CCCCC1)OC(=O)Nc1ccccc1 (stereo not drawn) | inactive
CC(O)C1CCCCC1 (stereo not drawn) | inactive
Cc1nc2ccccc2n1Cc1ccc(Cl)cc1 | inactive
COCCCCCCCCOCCC[Si](C)(O[Si](C)(C)C)O[Si](C)(C)C | inactive
CCCCCCOC(=O)CCC | inactive
COCCO | inactive
C=C(C)C(=O)OCCN(C)C | inactive
CC(C)(C)c1ccc(S)cc1 | inactive
CCOc1ccc2[nH]cc(C(=O)NCc3ccccc3)c(=O)c2n1 | inactive
O=c1[nH]cnc2ccccc12 | inactive
CN1CCN(C2=Nc3ccccc3Sc3ccc(Cl)cc32)CC1 | inactive
CCC(C)N(C)C(=O)c1cc2ccccc2c(-c2ccccc2Cl)n1 (stereo not drawn) | inactive
Cc1ccccn1 | inactive

Structure (SMILES) | outcome
N#Cc1c(F)cccc1F | inactive
S=C(S)NCCNC(=S)S | inactive
CN(C)CC/C=C1\c2ccccc2COc2ccccc21 | inactive
O=C(O)Cc1cc(I)c(Oc2ccc(O)c(I)c2)c(I)c1 | inactive
CC(=O)N(O)CCCCCNC(=O)CCC(=O)N(O)CCCCCNC(=O)CCC(=O)N(O)CCCCCN | inactive
O=S1(=O)c2cccc3cccc(c23)N1CCCN1CCN(c2ccc(F)cc2)CC1 | inactive
C=CCCCCCC | inactive
O=C1CCCCCO1 | inactive
CN(C)CC[C@@H](c1ccc(Br)cc1)c1ccccn1 | inactive
FC(F)(F)C(F)(F)C(F)(F)C(F)(F)C(F)(F)C(F)(F)CCI | inactive
O=C(c1ccc(O)cc1)c1ccc(O)cc1 | inactive
O=C(O)C(c1ccc(Cl)cc1)c1ccc(Cl)cc1 | inactive
O=C(NS(=O)(=O)/C=C/c1cccs1)c1ccc(F)cc1Br | inactive
O=C(O)C1CCC(C(=O)O)CC1 (stereo not drawn) | inactive
CC(=O)OC/C=C/c1ccccc1 | inactive
c1ccc(-c2nc[nH]c2-c2ccccc2)cc1 | inactive
CN1CCC(OC(c2ccccc2)c2ccccc2)CC1 | inactive
CC(=O)OCCc1ccccc1 | inactive
Cc1ccc(C(C)c2ccc(C)c(C)c2)cc1C | inactive
